Records with an inconclusive call do not appear. Entries that show only a call come without a potency. Active and inactive are the calls of the source. Calls come from the whole dose curve; as a rule, active = well fitted cell-killing curve with a large enough effect; inconclusive = small, poorly fitted or top-dose-only effect, or effect the other way; inactive = flat fitted curve, though single readings scatter.
Experiment: Compound cytotoxicity measured by an ATP content assay as a counter-screen for lead compounds in human astrocytoma cell line (SNB-19)
Conditions: SNB-19 astrocytoma viability, ATP luminescence; series mostly up to 46.1 µM
Method: National Center for Advancing Translational Sciences [NCATS] Johns Hopkins University School of Medicine Florida State University Assay Overview: Many compounds can cause cytotoxicity at high compound concentrations. […] The compound cytotoxicity may also cause side effects or toxicity in human. Thus, the compound cytotoxicity needs to be measured in each cell type and each compound incubation time - same as these in the compound screening assay. The compound cytotoxicity can be measured by cell viability assays such as the ATP content assay. We use an ATP content assay kit for cell viability measurement. It measures ATP content (level) in human astrocytoma cell line (SNB-19) using a luminescence readout that is proportional to viable cell numbers. Decrease in the luminescence signal after the compound treatment indicates reduced cell viability and cell death caused by compound treatment.
Assay Protocol Summary: The medium for SNB-19 cells is composed of RPMI 1640 (ATCC, Cat.# 30-2001), 10% fetal bovine serum (FBS) (GE healthcare Life Sciences, Cat.# SH30071.03), and 1% Pen/Strep (Gibco, Cat.# 15140-122). The ATP content assay kit (PerkinElmer, Cat.# 6016731) was used to determine cell viability. The reagent was reconstituted and prepared as described by the manufacturer. Cells were seeded in 384- or 1536-well assay plates and cultured at 37 C with 5% CO2 for 16 to 20 hours. The typical cell seeding density in the 1536-well plate assay is 250 cells/well in 3ul medium for SNB-19 cells in tissue culture treated plates. Compounds were added to cells and incubated for a specific time such as 6, 24, or 72 hours before addition of the reagent mixture of the ATP content assay kit at 1:1 ratio. After incubation at room temperature for 10 minutes, the luminescence intensity in assay plates was measured using a ViewLux plate reader (PerkinElmer). […] The percentage inhibitions of the decreased cell viability by small molecules were then calculated that indicate compound cytotoxicity.

SMILES | Potency
Cc1cc(O)c2c(c1)C(=O)c1cc(O)cc(O)c1C2=O | inactive
O=C(Nc1ncc([N+](=O)[O-])s1)c1cccs1 | inactive
CCOCCOC(=O)/C=C/c1ccc(OC)cc1 | inactive
Nc1ccc(N=Nc2ccccc2)c(N)n1 | inactive
CC1=C(CO)C(=O)O[C@@H]([C@@H](C)[C@H]2CC[C@H]3[C@@H]4C[C@H]5O[C@]56[C@@H](O)C=CC(=O)[C@]6(C)[C@@H]4CC[C@]23C)C1 | inactive
O=C(Nc1ccc(OC(F)(F)F)cc1)c1sccc1NCc1ccnc2ccccc12 | inactive
Nc1cc(C(F)(F)F)ccc1S | inactive
CC(C)OC(=O)CCCC=CC[C@@H]1[C@H](C=C[C@@H](O)COc2cccc(C(F)(F)F)c2)[C@H](O)C[C@@H]1O | inactive
CCCCCCCCCCCC(=O)[O][Sn]([CH2]CCC)([CH2]CCC)[O]C(=O)CCCCCCCCCCC | inactive
O=c1c(-c2ccc(O)cc2)coc2cc(OC3O[C@H](CO)[C@H](O)[C@H](O)[C@H]3O)cc(O)c12 (stereo not given in full) | inactive
COc1cccc2c1C(=O)c1c(O)c3c(c(O)c1C2=O)C[C@@](O)(C(=O)CO)C[C@@H]3O[C@H]1C[C@H](N)[C@H](O[C@@H]2CCCCO2)[C@H](C)O1 | inactive
O=C(O)c1ccccc1NCCc1ccccc1 | inactive
O=C(Nc1ccc(C(=O)O)c(O)c1)c1ccccc1 | inactive
Cc1ccc(C(=O)c2ccc(CC(=O)O)n2C)cc1 | inactive
CN(C)c1cc(NC(=O)CNC(C)(C)C)c(O)c2c1C[C@@H]1C[C@H]3[C@H](N(C)C)C(=O)C(C(N)=O)=C(O)[C@@]3(O)C(=O)C1=C2O | inactive
COc1ccc(-c2cc(=S)ss2)cc1 | inactive
Cc1c(N)c(=O)n(-c2ccccc2)n1C | inactive
O=C(c1ccccc1)c1ccc2n1CCC2C(=O)O (stereo not given) | inactive
O=C(O)c1ccccc1Nc1cccc(C(F)(F)F)c1 | inactive
O=C1c2ccccc2C(=O)c2c1ccc(O)c2O | inactive

SMILES | Potency
Nc1ccc(O)c(C(=O)O)c1 | inactive
C=CCCCCCCCCC(=O)O | inactive
CC(=O)Oc1cccc2c1C(=O)c1c(OC(C)=O)cc(C(=O)O)cc1C2=O | inactive
COCCn1c2c([n+](Cc3cnccn3)c1C)C(=O)c1ccccc1C2=O | 0.0155 µM (active)
CCN1/C(=C/C=C/c2sc3ccccc3[n+]2CC)Sc2ccccc21 | inactive
COc1ccc(-c2cc(=O)c3c(O)cc(O)cc3o2)cc1O | inactive
C[C@@H]1CCN(C(=O)CC#N)C[C@H]1N(C)c1ncnc2[nH]ccc12 | inactive
CCCS(=O)c1ccc2nc(NC(=O)OC)[nH]c2c1 (stereo not given) | inactive
CN1CC(=O)N/C1=N/C(=O)Nc1cccc(Cl)c1 | inactive
O=C(Oc1ccccc1)c1cccc(C(=O)Oc2ccccc2)c1 | inactive
NC(=O)c1cccc2[nH]c(-c3ccc([C@H]4CCCN4)cc3F)nc12 | 5.48 µM (active)
C[C@H](NC(=O)C(=O)Nc1ccccc1C(C)(C)C)C(=O)N[C@@H](CC(=O)O)C(=O)COc1c(F)c(F)cc(F)c1F | inactive
O=C(C=CC=Cc1ccc2c(c1)OCO2)N1CCCCC1 | inactive
CNC(=O)c1ccccc1Sc1ccc2c(/C=C/c3ccccn3)n[nH]c2c1 | 10.9 µM (active)
CC[C@]1(O)C[C@H]2CN(CCc3c([nH]c4ccccc34)[C@@](C(=O)OC)(c3cc4c(cc3OC)N(C=O)[C@H]3[C@@](O)(C(=O)OC)[C@H](OC(C)=O)[C@]5(CC)C=CCN6CC[C@]43[C@@H]65)C2)C1 | inactive
COc1cc(NC(C)CCCN)c2ncccc2c1 (stereo not given) | inactive
CC(O)=C(C#N)C(=O)Nc1ccc(C(F)(F)F)cc1 | 8.69 µM (active)
CS(=O)(=O)c1ccc(-c2cn3ccccc3n2)cc1 | 12.3 µM (active)
O=c1cc(-c2ccccc2)oc2cc(O)c(O)c(O)c12 | inactive
O=C(O)c1cc([N+](=O)[O-])ccc1NCCCc1ccccc1 | inactive
